Compounds without any hit were thinned out: in the full panel of roughly 83,000, 20% have a hit.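 The endpoint reported here, percent growth, reads 100 for growth as untreated, 0 for no net growth and -100 for all cells dead.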 Values without a mark were called inactive. Active and inactive are the calls of the source. How the source made its calls: active means growth percent below 10; inactive means the rest.
tested on: PC-3 prostate; assay: NCI-60 one-dose screen, 48 h (100 = growth as untreated, 0 = no growth, -100 = all killed); conditions: 10 µM unless noted

Row | Compound | growth
1 | Brc1ccc(-c2n(Cc3ccc4ccccc4c3)c(-c3ccccc3)c(-c3ccccc3)[n+]2Cc2ccc3ccccc3c2)cc1 | -29.3% (active)
2 | O=C1CCCc2cc(OCC(=O)N3CCCCC3)ccc2N1 | 109%
3 | COc1cc2c3c(n(CCCN4CCC[C@@H]4CO)c(=O)c2cc1OC)-c1cc2c(cc1C3=O)OCO2 | -17.8% (active)
4 | CC(=O)c1c(N)c(C#N)cn1-c1ccc(Cl)cc1Cl | 90.8%
5 | Cc1ccc(C2CC(c3ccc(S(=O)(=O)NCCNc4nc(Nc5ccc(F)cc5)nc(N(C)C)n4)cc3)=Nc3c(N)nc(N)nc3N2)cc1 (stereo not drawn) | 33.5%
6 | Cc1ccc(C(=O)C(c2c[nH]c3ccccc23)c2c[nH]c3ccccc23)cc1 | 17.1%
7 | COc1cc(-c2nc3ccc(C)cc3[nH]2)ccc1OCc1nnc(-c2ccc(Br)cc2)o1 | 27.9%
8 | Nc1nnc(-c2c[nH]c3ccc(Br)cc23)c(-c2c[nH]c3ncc(Br)cc23)n1 | 29.1%
9 | Cc1ccc(-c2nc(C#N)c(S(=O)(=O)N3CCN(S(=O)(=O)c4ccc(Cl)cc4)CC3)o2)cc1 | 101%
10 | CCOC(=O)C1=C(N)N(c2ccccc2)C2=C(C(=O)CC(C)(C)C2)C1c1ccccc1Cl (stereo not drawn) | 29.6%
11 | Cc1ccc(C(=O)NN2C(=O)/C(=C/C=C/c3ccc([N+](=O)[O-])o3)SC2=S)cc1 | -15.1% (active)
12 | CCCS(=O)(=O)N1CCCC(C(=O)Nc2nc3ccc(NC(=O)c4ccc(F)c(OC)c4F)cc3s2)C1 (stereo not drawn) | 37.3%
13 | O=C1CC(Sc2n[nH]c(-c3ccncc3)n2)C(=O)N1c1ccc(Br)cc1 (stereo not drawn) | 118%

Reference: PubChem BioAssay (NCI)
